Measurements published in PubChem BioAssay AID1159580 (chemical genetic matrix, 2015).
“And” between values parts separate entries of the source, which are not always exact repeats. Equal values may be shown once. In all, about 5,500 compounds went through this assay and about 2,000 (36%) were called active. Inconclusive results (about 18%) are left out. Cut-off read from the data, not from the text of the source: active = normalized growth mostly below about 0.91 (no sharp cut-off); inconclusive = no clear call, values can overlap the other calls; inactive = mostly above about 0.92. The list shows a part of the results.

Test: chemical genetic growth profiling, strain panel (AID 1159580);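 note: tested at 20 µM; growth read once vehicle control cultures reached saturation at 30 °C; 1 = growth at the plate median or of vehicle wells; lower values mean less growth of the strain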
Settings: S. cerevisiae deletion strains, growth OD

Measured: normalized growth

OC[C@H]1O[C@@H](Oc2ccc(O)cc2)[C@H](O)[C@@H](O)[C@@H]1O
inactive: locus YAL013W, strain DEP1, hits give low values 1.02 | locus YAL021C, strain ccr4, hits give low values 0.993 | locus YAL026C, strain drs2, hits give low values 1.02 | locus YAL030W, strain snc1, hits give low values 1.01 | locus YBL061C, strain skt5, hits give low values 1.02 | locus YBR009C, strain hhf1, hits give low values 1.02 | locus YBR021W, strain FUR4, hits give low values 0.988 | locus YBR023C, strain chs3, hits give low values 1.01 | locus YBR171W, strain sec66, hits give low values 1.01 | locus YBR229C, strain ROT2, hits give low values 1.02 | locus YBR231C, strain swc5, hits give low values 1 | locus YBR279W, strain paf1, hits give low values 1.01 | locus YCL011C, strain gbp2, hits give low values 1.01 | locus YCL016C, strain dcc1, hits give low values 0.992 | locus YCL029C, strain bik1, hits give low values 1.04 | locus YCL069W, strain vba3, hits give low values 1.01 | locus YCR088W, strain abp1, hits give low values 1.02 | locus YDL005C, strain med2, hits give low values 1.01 | locus YDL035C, strain GPR1, hits give low values 1 | locus YDL040C, strain nat1, hits give low values 1 | locus YDL074C, strain BRE1, hits give low values 1.03 | locus YDL101C, strain DUN1, hits give low values 1.02 | locus YDL134C, strain PPH21, hits give low values 1.02 | locus YDL185W, strain tfp1, hits give low values 1.02 | locus YDL192W, strain arf1, hits give low values 1.03 | locus YDR001C, strain nth1, hits give low values 1 | locus YDR069C, strain doa4, hits give low values 1.01 | locus YDR101C, strain arx1, hits give low values 1.01 | locus YDR137W, strain rgp1, hits give low values 1.02 | locus YDR159W, strain sac3, hits give low values 1.05 | locus YDR162C, strain NBP2, hits give low values 1.03 | locus YDR195W, strain ref2 1 | locus YDR297W, strain sur2, hits give low values 1 | locus YDR318W, strain mcm21, hits give low values 1.02 | locus YDR334W, strain swr1, hits give low values 1 | locus YDR335W, strain msn5, hits give low values 1.02 | locus YDR388W, hits give low values 1.01 | locus YDR392W, strain spt3, hits give low values 1.02 | locus YDR502C, strain sam2, hits give low values 1.01 | locus YEL003W, strain gim4, hits give low values 1.01 | locus YEL037C, strain rad23, hits give low values 0.999 | locus YEL061C, strain CIN8 (second series), hits give low values 1.01 | locus YEL061C, strain CIN8, hits give low values 1.01 | locus YER015W, strain faa2, hits give low values 1.01 | locus YER016W, strain bim1, hits give low values 1.01 | locus YER110C, hits give low values 1.03 | locus YER111C, strain swi4, hits give low values 1.01 | locus YER155C, strain BEM2 (second series), hits give low values 1.03 | locus YER155C, strain BEM2, hits give low values 0.999 | locus YER167W, strain BCK2, hits give low values 1.01 | locus YFR010W, strain ubp6, hits give low values 1.01 | locus YGL078C, strain dbp3, hits give low values 1.03 | locus YGL086W, strain mad1, hits give low values 1.01 | locus YGL167C, strain pmr1, hits give low values 1.02 | locus YGL173C, strain kem1, hits give low values 1.02 | locus YGL227W, strain vid30, hits give low values 1.01 | locus YGL240W, strain doc1, hits give low values 1.02 | locus YGL248W, strain PDE1, hits give low values 1.01 | locus YGL253W, strain hxk2, hits give low values 1.03 | locus YGR078C, strain PAC10, hits give low values 1.03 | locus YGR135W, strain pre9, hits give low values 1.03 | locus YGR252W, strain gcn5, hits give low values 1.02 | locus YHR013C, strain ard1, hits give low values 1.02 | locus YHR027C, strain rpn1, hits give low values 1.01 | locus YHR030C, strain SLT2, hits give low values 1 and 0.962 | locus YHR079C, strain IRE1 (second series), hits give low values 1.02 | locus YHR079C, strain IRE1, hits give low values 0.973 | locus YHR094C, strain hxt1, hits give low values 1.02 | locus YHR129C, strain ARP1, hits give low values 1.01 | locus YHR142W, strain chs7, hits give low values 1.01 | locus YHR200W, strain rpn10, hits give low values 1.02 | locus YIL066C, strain RNR3, hits give low values 1.01 | locus YIL073C, strain SPO22, hits give low values 1.08 | locus YIL125W, strain kgd1, hits give low values 1.02 | locus YIR030C, strain dcg1, hits give low values 1.01 | locus YJL092W, strain hpr5, hits give low values 1.01 | locus YJL095W, strain BCK1 (second series), hits give low values 1 | locus YJL095W, strain BCK1, hits give low values 1.04 and 0.973 | locus YJL115W, strain asf1, hits give low values 1 | locus YJL129C, strain trk1, hits give low values 1.03 | locus YJL134W, strain LCB3, hits give low values 1 | locus YJL154C, strain vps35, hits give low values 1.01 | locus YJL164C, strain tpk1, hits give low values 1.01 | locus YJL166W, strain qcr8, hits give low values 1.02 | locus YJL168C, strain set2, hits give low values 1.02 | locus YJL187C, strain SWE1 (second series), hits give low values 1.03 | locus YJL187C, strain SWE1, hits give low values 1.02 | locus YJR066W, strain TOR1, hits give low values 0.959 | locus YKL009W, strain mrt4, hits give low values 1.02 | locus YKL068W, hits give low values 1.01 | locus YKL085W, strain MDH1 (second series), hits give low values 1.01 | locus YKL085W, strain MDH1, hits give low values 1.01 | locus YKL160W, strain elf1, hits give low values 1 | locus YKR001C, strain vps1, hits give low values 1.03 | locus YKR026C, strain gcn3, hits give low values 1.01 | locus YKR091W, strain srl3, hits give low values 1 | locus YLL001W, strain dnm1, hits give low values 1.01 | locus YLL026W, hits give low values 1.01 | locus YLL041C, strain sdh2, hits give low values 1.03 | locus YLR027C, strain aat2, hits give low values 1.01 | locus YLR039C, strain RIC1, hits give low values 1.06 | locus YLR058C, strain SHM2, hits give low values 1.04 | locus YLR102C, strain apc9, hits give low values 1.02 | locus YLR113W, strain HOG1, hits give low values 0.944 | locus YLR221C, strain rsa3, hits give low values 1.01 | locus YLR258W, strain gsy2, hits give low values 1.01 | locus YLR262C, strain YPT6 (second series), hits give low values 1.03 | locus YLR268W, strain sec22, hits give low values 1.03 | locus YLR320W, strain mms22, hits give low values 1.03 | locus YLR330W, strain CHS5, hits give low values 1.01 | locus YLR342W, strain FKS1, hits give low values 1.01 | locus YLR357W, strain rsc2, hits give low values 1.03 | locus YLR370C, strain arc18, hits give low values 1.01 | locus YLR371W, strain rom2, hits give low values 1.01 | locus YLR384C, strain iki3, hits give low values 1.03 | locus YLR418C, strain cdc73, hits give low values 1.06 | locus YML016C, strain PPZ1, hits give low values 1 | locus YML032C, strain rad52, hits give low values 1.03 | locus YML120C, strain ndi1, hits give low values 1.01 | locus YML124C, strain tub3, hits give low values 1.02 | locus YMR058W, strain fet3, hits give low values 1.01 | locus YMR078C, strain ctf18, hits give low values 1.04 | locus YMR125W, strain sto1, hits give low values 1.03 | locus YMR129W, hits give low values 1.01 | locus YMR205C, strain PFK2, hits give low values 1 | locus YMR223W, strain ubp8, hits give low values 1.02 | locus YMR231W, strain pep5, hits give low values 1.01 | locus YMR307W, strain GAS1, hits give low values 0.945 | locus YNL067W, strain RPL9B, hits give low values 1.02 | locus YNL071W, strain lat1, hits give low values 1.01 | locus YNL183C, strain NPR1, hits give low values 0.963 | locus YNL209W, strain ssb2, hits give low values 1.02 | locus YNL233W, strain BNI4, hits give low values 1.02 | locus YNL248C, strain rpa49, hits give low values 1.03 | locus YNL250W, strain rad50, hits give low values 1.05 | locus YNL271C, strain bni1, hits give low values 1.02 | locus YNL298W, strain CLA4, hits give low values 1.02 | locus YNL307C, strain MCK1, hits give low values 1.02 | locus YNL322C, strain KRE1 (second series), hits give low values 1 | locus YNR049C, strain mso1, hits give low values 1.02 | locus YNR052C, strain pop2, hits give low values 1.03 | locus YOL006C, strain TOP1, hits give low values 1.06 | locus YOL012C, strain htz1 0.901 | locus YOL147C, strain pex11, hits give low values 1.01 | locus YOR001W, strain rrp6, hits give low values 1.01 | locus YOR061W, strain CKA2, hits give low values 1.02 | locus YOR069W, strain VPS5, hits give low values 1.01 | locus YOR070C, strain gyp1, hits give low values 1.01 | locus YOR080W, strain dia2, hits give low values 1 | locus YOR083W, strain WHI5, hits give low values 0.992 | locus YOR106W, strain vam3, hits give low values 0.992 | locus YOR136W, strain idh2, hits give low values 1.03 | locus YOR144C, strain elg1, hits give low values 1.02 | locus YOR184W, strain ser1, hits give low values 1.05 | locus YOR231W, strain MKK1, hits give low values 0.958 | locus YOR265W, strain rbl2, hits give low values 0.991 | locus YOR270C, strain vph1, hits give low values 1.05 | locus YOR290C, strain snf2, hits give low values 0.993 | locus YOR316C, strain cot1, hits give low values 1.02 | locus YPL051W, strain arl3, hits give low values 0.989 | locus YPL055C, strain LGE1, hits give low values 1.04 | locus YPL078C, strain atp4, hits give low values 1.01 | locus YPL106C, strain sse1, hits give low values 0.995 | locus YPL240C, strain hsp82, hits give low values 1.01 | locus YPL241C, strain CIN2, hits give low values 1.01 | locus YPL256C, strain CLN2, hits give low values 0.977 | locus YPR119W, strain clb2, hits give low values 1.03 | locus YPR141C, strain kar3, hits give low values 1.02 | locus YPR163C, strain tif3, hits give low values 1.03 | locus YPR167C, strain met16, hits give low values 1.03 | strain wtn01, hits give low values 1.02
